The results in this text go back to PubChem BioAssay AID540257 (Southern Research Specialized Biocontainment Screening …, 2011).

The campaign covered roughly 1,800 compounds. About 15 (0.8%) were called active. Only a sample is shown. Potency and affinity values are given separately. Unmarked numbers belong to inactive results. The rule behind the calls is not given here.

The assay is described as follows: antiviral activity against H1N1 influenza, dose response, cell-based, strain KY136 (AID 540257). The settings on record: H1N1 KY136 influenza antiviral cell assay, % inhibition; series mostly up to 40 µM; inhibition: at the top concentration.
On to `c1ccc(-c2cn(C[C@H]3CC[C@@H]([C@@H]4CC[C@H](Cn5cc(-c6ccccn6)nn5)O4)O3)nn2)nc1`, for which the inhibition (commonly the drop in the measured response relative to a control, in per cent) was 1.01%.

For the molecule `Cc1nnc2sc(SCC(=O)Nc3ccc(Cl)cc3)nn2c1=O`, the “inhibition” value was -2.9%.

For the molecule `CC(=O)N/C(=C/c1ccc(OC(F)F)cc1)C(=O)O`, the “inhibition” value was 1.56%.

In the case of `Cc1[nH]c(=O)[nH]c1C(=O)CCCCC(=O)O`, the “inhibition” value was 1.82%.

Turning to `COc1ccc(C2Nc3ccccc3C(=O)N2c2ccccc2)cc1CSc1ccccn1` (configuration not stated), the “inhibition” value is 1.38%.

As for `Cc1ccc(C(=O)Nc2ccccc2C(=O)NCC2CCCO2)cc1` (configuration not stated), the “inhibition” value was -1.35%.

For `CCOc1cccc(-c2c(C(=O)N/N=C(\C)c3ccccn3)nnn2-c2nonc2N)c1`, the “inhibition” value was -13.8%.

As for `O=C1NCCCC1C(=O)N/N=C/c1cc([N+](=O)[O-])ccc1O` (configuration not stated), the “inhibition” value was -13%.

For `C/C(=N\NC(=O)c1cccc(Br)c1)c1ccccn1`, the “inhibition” value was -1.04%.

`COc1ccc(NC(=O)CSc2nc3ccccc3nc2N2CCCC2)c(OC)c1`: the “inhibition” value is 0.12%.

For the molecule `COCc1cc(C)n(CC(=O)Nc2cccc(C)c2)c(=O)c1C#N`, the “inhibition” value is -0.15%.

As for `COc1ccc(/C=C/C(=O)NCCn2c(C)cc3ccccc32)cc1OC`, the “inhibition” value was 0.58%.

`CCN1C(=O)/C(=C2\SC(=S)N(CCCOC)C2=O)c2ccccc21`: the “inhibition” value was 2.51%.

For the molecule `O=c1c2ccccc2ncn1C1CCCCC1`, the “inhibition” value was -6.06%.

`CCOC(=O)C1CCN(C(c2cccc(OC)c2)c2sc3nc(C)nn3c2O)CC1` (configuration not stated): the “inhibition” value was 4.95%.

Take `COc1ccccc1/C=N/NC(=O)c1[nH]c(C)c(C(=O)N/N=C/c2ccccc2OC)c1C`: the “inhibition” value was 0.28%.

As for `CCCCN1C2=C(C(=O)CC(C)(C)C2)C(c2ccccc2)C2=C1c1ccccc1C2=O` (configuration not stated), the “inhibition” value was 0.91%.

`C(=N\c1c(-c2ccccc2)nc2n1CCS2)/c1ccccc1`: the “inhibition” value is 1.65%.

For the molecule `CN(C)c1ccc(/C=C/C=C2/C(=O)NC(=O)N(c3ccccc3)C2=O)cc1`, the “inhibition” value was -1.39%.

Take `CC(=O)Oc1ccc(C(=O)Nc2ccccc2C(=O)NCC(C)C)cc1`: the “inhibition” value was -6.06%.

Take `CC(=O)Nc1cccc(NC(=O)CSc2ccc(-c3ccccn3)nn2)c1`: the “inhibition” value is -3.76%.

Turning to `COc1ccc(N2CCN(CCCNC(=O)c3cc4sccc4n3C)CC2)cc1`, the “inhibition” value was 1.28%.

Regarding `Clc1ccc(-c2cnnc(-c3ccccn3)n2)cc1`, the “inhibition” value is -2.12%.

On to `O=[N+]([O-])c1ccc2c(c1Nc1ccccc1)=NC1(CCCCC1)N=2`, for which the “inhibition” value was 7.35%.

In the case of `C=CCn1c(=NC(=O)C2CCCCC2)sc2cc(NC(C)=O)ccc21`, the “inhibition” value is -2.32%.

As for `CCc1ccccc1NC(=S)N(CCN(C)C)C(C)c1ccccn1` (configuration not stated), the “inhibition” value was 6.54%.

Consider `COc1cc(-c2nnc(NC(=O)CCS(=O)(=O)c3ccc(F)cc3)o2)cc(OC)c1OC`, for which the “inhibition” value is -0.81%.

In the case of `CCOC(=O)c1ccc(N2C(=O)c3n[nH]c(C)c3C2c2ccccn2)cc1` (configuration not stated), the “inhibition” value was 5.65%.

With `Cc1cc2cc(CNC(=O)c3cccc([N+](=O)[O-])c3)ccc2n1C`, the “inhibition” value was 4.06%.

For `CC(C)Oc1ccccc1/C=N/Nc1ccccc1[N+](=O)[O-]`, the “inhibition” value was -1.97%.

Take `CN1CCN(c2ccc([N+](=O)[O-])cc2C(=O)c2ccccc2)CC1`: the “inhibition” value was 0.19%.

As to `Oc1ccc(/C=N/N(c2ccccc2)c2ccccc2)c(O)c1O`, the “inhibition” value is -0.92%.

For `C/C(CC(C)C)=N/Nc1ccc([N+](=O)[O-])cc1[N+](=O)[O-]`, the “inhibition” value was -6.42%.

Regarding `Cc1cc(NC(=O)CSc2nnc(C)c(=O)[nH]2)no1`, the “inhibition” value was 0.81%.

Take `COc1cccc(C(=O)NC(C)C(c2cccs2)N2CCOCC2)c1` (configuration not stated): the “inhibition” value is 1.55%.

On to `Cc1c2cc(O)c(=O)cc-2oc2cc(O)c(O)cc12`, for which the “inhibition” value is -0.93%.

With `CCOc1ccc(N=Nc2c(=O)[nH]n3c(=O)c4c([nH]c23)CCCC4)cc1`, the “inhibition” value was 1.63%.

As to `O=c1oc2cc(Oc3ccc(C(F)(F)F)cc3[N+](=O)[O-])ccc2c2c1CCC2`, the “inhibition” value is -3.03%.

`CN1CCc2c(sc(NC(=O)Cc3ccccc3)c2C(N)=O)C1`: the “inhibition” value was 5.22%.

In the case of `CCOc1ccc(N2CSC3=C(C#N)C(c4ccco4)CC(=O)N3C2)cc1` (configuration not stated), the “inhibition” value is -0.3%.

As for `CCCC(=O)NC(c1ccccc1)c1ccc2cccnc2c1O` (configuration not stated), the “inhibition” value is -4.68%.

`CN(C1=C(N2CCCCC2)C(=O)c2ccccc2C1=O)c1ccccc1`: the “inhibition” value was -3.76%.

Consider `COc1cccc(/C=N/Nc2ccnc(=O)[nH]2)c1O`, for which the “inhibition” value is -1.51%.

`COc1cccc(C(=O)Cn2c(N3CCOCC3)nc3c2c(=O)n(C)c(=O)n3C)c1`: the “inhibition” value is 0.81%.

In the case of `COc1ccc(Nc2c([N+](=O)[O-])ccc3c2=NC2(CCCCC2)N=3)cc1`, the “inhibition” value is 0.23%.

With `O=C(COC(=O)C1CC(=O)N(Cc2ccccc2)C1)c1ccc(Br)cc1` (configuration not stated), the “inhibition” value is 1.97%.

With `O=C1C(NS(=O)(=O)c2ccccc2)=C(N2CCN(c3ccc(F)cc3)CC2)C(=O)c2ccccc21`, the “inhibition” value was -3.18%.

Regarding `COc1cccc(NC(=O)CSc2nnc(CNC(=O)c3ccccc3)n2C)c1`, the “inhibition” value is -0.92%.

With `CCn1c(CNC(=O)c2cccc(C)c2)nnc1SCC(=O)Nc1cccc(OC)c1`, the “inhibition” value was -0.35%.

With `COc1ccccc1NS(=O)(=O)c1cccc(NC(=O)Cc2cccs2)c1`, the “inhibition” value is 2.51%.

Take `COc1cc2ccccc2cc1C(=O)Nc1nnc(-c2ccncc2)o1`: the “inhibition” value was 0.18%.

As for `Cc1cccc(NC(=O)NC(C)C(c2cccs2)N2CCOCC2)c1` (configuration not stated), the “inhibition” value was 4.01%.

For `COc1ccc(NC(=O)CC2C(=O)N(c3cccc(OC)c3)C(=O)N2Cc2ccco2)cc1` (configuration not stated), the “inhibition” value is -0.89%.

For `Cc1ccc(S(=O)(=O)C2(C(=O)Nc3cccc(F)c3)CC2)cc1`, the “inhibition” value is 0.83%.

With `COC(=O)CSc1nnc(C)n1-c1cccc(C#N)c1`, the “inhibition” value is 0%.

In the case of `Cc1cc(C(F)F)nn1CC(=O)Nc1cc([N+](=O)[O-])ccc1F`, the “inhibition” value was 6.79%.

For `Cc1cc(N(C)C)ccc1N=Nc1ccc(N)cc1`, the “inhibition” value was -4.32%.

As for `CN1CCN(CCC(=O)N/N=C/c2cc([N+](=O)[O-])ccc2O)CC1`, the “inhibition” value is -2.66%.

Take `CCCCn1c(SCC(=O)N2CCCc3ccccc32)nc2c1c(=O)n(C)c(=O)n2C`: the “inhibition” value is -0.15%.

On to `CC(=O)c1cccc(S(=O)(=O)Nc2cccc(S(=O)(=O)NC3=NCCC3)c2)c1`, for which the “inhibition” value was 0.46%.

Consider `CC[n+]1c(/C=C/c2ccc(N(C)C)cc2)ccc2ccccc21`, for which the “inhibition” value is -3.76%.

In the case of `CCC(=O)NC(c1cccs1)c1cc([N+](=O)[O-])c2cccnc2c1O` (configuration not stated), the “inhibition” value was -3.76%.

As to `CCCCn1c(O)c(/C(CC)=N/N2CCCCC2c2cccnc2)c(=O)[nH]c1=S` (configuration not stated), the “inhibition” value is 0.28%.

On to `CCCCCCn1nc(C(=O)N(CC(C)C)c2c(N)n(CCCC)c(=O)[nH]c2=O)c2ccccc2c1=O`, for which the “inhibition” value was -11.6%.

For the molecule `COc1cccc(NC(=O)CSc2nc3c(oc4ccccc43)c(=O)[nH]2)c1`, the “inhibition” value is 1.97%.

Regarding `COc1cccc(/C=N/Nc2cc(N3CCOCC3)ncn2)c1O`, the “inhibition” value was -5.03%.

Turning to `CCc1c(C)nc(Nc2nc(C)c3cc(OC)ccc3n2)[nH]c1=O`, the “inhibition” value was 0.12%.
